Shown are actives, neighbours in structure and some others; about 11% of the full set was active somewhere.
OTUD3 block: inhibitors of human OTUD3 deubiquitinase. purified OTUD3, Ub-rhodamine fluorescence, 2 h. inhibition, % at 25 µM. hit rate 0.7% among 47,000. AID 1645858
USP17 block: inhibitors of human USP17 deubiquitinase | purified USP17, Ub-rhodamine cleavage fluorescence, 3 h | inhibition, % at 50 µM | hit rate 6.5% among 47,000 | AID 1645855
Target sequence (A8MUK1 whole entry, looked up): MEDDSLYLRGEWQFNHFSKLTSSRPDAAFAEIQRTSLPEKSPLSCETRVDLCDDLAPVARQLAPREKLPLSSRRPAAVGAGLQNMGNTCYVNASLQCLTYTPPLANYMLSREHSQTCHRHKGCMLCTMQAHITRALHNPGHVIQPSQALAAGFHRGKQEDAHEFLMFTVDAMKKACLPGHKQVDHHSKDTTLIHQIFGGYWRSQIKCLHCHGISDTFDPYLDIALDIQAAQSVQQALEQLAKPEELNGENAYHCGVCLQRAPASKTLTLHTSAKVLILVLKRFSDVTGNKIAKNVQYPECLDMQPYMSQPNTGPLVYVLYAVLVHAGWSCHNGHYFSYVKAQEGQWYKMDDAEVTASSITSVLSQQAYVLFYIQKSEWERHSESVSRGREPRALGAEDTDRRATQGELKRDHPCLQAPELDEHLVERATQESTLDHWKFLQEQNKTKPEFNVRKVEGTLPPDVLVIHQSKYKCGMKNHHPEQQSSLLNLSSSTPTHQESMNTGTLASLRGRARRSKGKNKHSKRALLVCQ
USP30 block: blocks human USP30 ubiquitin-rhodamine cleavage; Q70CQ3; purified USP30, Ub-rhodamine cleavage fluorescence; inhibition, % at 25 µM; hit rate 5.3% among 47,000; AID 1645860
USP28 inh: human USP28 deubiquitinase inhibition; hit rate 3% among 47,000; inhibition, % at 25 µM; purified USP28, Ub-rhodamine cleavage fluorescence, 30 min; Q96RU2
Active calls of the source: *; i = inactive; / = no result shown. Rule as the data show it: active = inhibition above about 30%; inactive = the rest.

SMILES | OTUD3 block | USP17 block | USP30 block | USP28 inh
COc1ccc(/C=C2\CC(=O)c3ccccc3C2)c(OC)c1 | 8 | 5 | -16 | 14
O=C1CCSc2ccc(S(=O)(=O)Nc3ccccc3Cl)cc2N1 | 5 | 11 | 12 | 4
O=C(Nc1nc2c(s1)CN(C(=O)c1cc(-c3ccco3)on1)CC2)C1CC1 | 10 | 35* | -83 | 4
CCN(CC)Cc1ccc(-c2nnc(-c3cnc4onc(C)c4c3)o2)o1 | -68 | -54 | i | -90
O=C(CCn1c(=O)c2sccc2n(CC(=O)OCc2ccccc2)c1=O)NCc1ccc2c(c1)OCO2 | 35* | 30 | 52* | 16
CO/[N+]([O-])=C/C(=O)N/C=C/C(N)=O | -5 | -8 | -17 | -10
O=C(Cc1nnc(-c2cnccn2)o1)Nc1ccc(F)c(Cl)c1 | 4 | 13 | 17 | 14
COc1ccccc1NC(=O)Nc1ccc(NC(=O)c2ccccc2O)cc1 | -5 | 31* | 59* | 9
Cc1cc(-c2nnc(SCC(=O)N3CCCc4ccccc43)o2)no1 | -21 | 41* | -92 | -29
Cc1ccc(CN2CCCn3nc(C(=O)NCc4ccc(F)cc4)cc3C2=O)cc1 | 8 | 38* | 56* | 13
Cc1nsc(NC(=O)c2oc3ccc(Cl)cc3c2C)n1 | 3 | 16 | 21 | 8
CC(=O)N1c2ccc(S(=O)(=O)NCC3CCC(C(=O)NCc4ccccn4)CC3)cc2CC1C (centres undefined) | 13 | 0 | 20 | 17
CCOc1ccc(NC(=O)CSCc2nc(-c3ccc(OC)c(OC)c3)no2)cc1 | 13 | 47* | -14 | 20
O=C(C1CCCN(S(=O)(=O)N2CCCCCC2)C1)N1CCN(c2ccccc2)CC1 (centres undefined) | -6 | -13 | 7 | 54*
COc1ccc(C(=O)Nc2cccc(N3CCCCC3=O)c2)cc1 | 2 | -3 | 8 | 10
CCOc1ccc(-c2nsc(NC(=O)Cc3ccc(Cl)cc3)n2)cc1OC | 5 | 2 | -1 | 10
CC(C)(C)c1ccc(C(=O)OCC(=O)Nc2ccc3c(c2)OCO3)cc1 | 7 | -7 | -2 | 18
Cc1nc(SCC(=O)Nc2ccc3c(c2)OCO3)c2oc3ccccc3c2n1 | 1 | 7 | -14 | 3
COc1cccc(/C=C/C(=O)N[C@@H](CCSC)c2nnc3ccccn23)c1 | 6 | -3 | 3 | 7
Cc1ccc(NC(=O)Nc2nnc(CC(=O)N3CCCC3)s2)cc1 | 9 | 25 | 23 | 16
O=C(Nc1cccc(-c2noc(C3CC3)n2)c1)C1CC(=O)N(c2ccccc2)C1 (centres undefined) | -6 | 40* | -3 | -4
CCOc1ccc(CCNC(=O)c2cccc3c2C(=O)N(CCOC)C3)cc1OCC | -1 | -16 | -9 | 53*
COc1ccccc1CC(=O)Nc1nc2ccccc2[nH]1 | -2 | 60* | 15 | 3
O=C(CN1CCC2(CC1)N=C(c1ccc(F)cc1)C(=O)N2)Nc1ccc(F)c(F)c1 | 11 | 1 | 44* | 12
CCOC(=O)c1sc2c(c1C)c(=O)n(Cc1ccccc1)c(=O)n2CC(N)=O | 18 | 22 | 55* | 0
SMILES | OTUD3 block | USP17 block | USP30 block | USP28 inh
COc1ccc(CNC(=O)CN(C(=O)CCC(=O)Nc2ccccn2)c2ccc(OC)cc2)cc1 | 2 | 23 | 18 | 4
O=C(CN1CC(O)c2ccccc2S1(=O)=O)Nc1ccccc1 (centres undefined) | -9 | 3 | 0 | 1
O=C(c1nnn(Cc2ccc(Cl)cc2)c1-n1cccc1)N1CCCC1 | 16 | 26 | 14 | 76*
Cc1cc(=O)oc2cc(OC(=O)C3CCN(C(=O)c4ccc(Cl)cc4)CC3)ccc12 | 4 | 8 | 50* | 5
Cc1ccc(NC(=O)N2CCN(C3=CC4=NC(C)CN4C=N3)CC2)c(C)c1 (centres undefined) | 7 | 17 | 34* | 15
COc1ccc(CNC(=O)c2cnc(N3CCCCC3)nc2C)cc1 | -5 | -10 | -16 | -10
Clc1ccc(Cc2nnc(-c3cccnc3)o2)cc1 | 1 | 1 | 0 | 31*
Cc1ccc(S(=O)(=O)c2nnn3c2nc(NCc2ccc(F)cc2)c2ccccc23)cc1C | 9 | 12 | 22 | 10
Cc1cccc(NC(=O)c2c(-c3c(F)cccc3Cl)noc2C)n1 | 1 | -1 | / | /
